Source: PubChem BioAssay
In the library only some 14% were active in any assay of this set; here they are far more common.
HCMV inh – human cytomegalovirus inhibition; HFF cells, HCMV-luciferase reporter, 72 h; stronger effect = lower value; activity change, negative = inhibition, % at 57.5 µM; hit rate 4.5% among 410,000; in the data active = activity change below about -60%; inconclusive = no clear call, values can overlap the other calls; inactive = above about -39%
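Two compound doses tested in HFFs infected with HCMV-luciferase, MOI 1 PFU/cell, 72 h at 37C. Lysate luminescence read with OneGlo; data normalized against buffer-only and 10uM Salinomycin inhibitor controls.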
HCV inh – HCV inhibition. Huh7.5.1 HCVcc-Cre infection, luciferase reporter, 44 h. Potency, µM (top dose mostly 41.8 µM), without a hit: at the highest dose activity change, negative = inhibition, hits mostly inhibitors. hit rate 3.4% among 340,000. AID 651820; note: potency is the fitted concentration of half-maximal effect
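HCVcc-Cre virus at an moi near 0.5 was added right after compound to cells cultured 4 h from seeding (1,000 cells/well). Luciferase activity was determined 44 h later, 15 min after substrate addition at RT.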
LASV entry inh – Lassa virus entry inhibition. Lassa virus pseudotype entry inhibition, cell reporter. Potency, µM (titrated, usually from 37.9 µM), inactives show at the top dose activity change, negative = inhibition, most hits filed as inhibitors. hit rate 1.2% among 300,000; calls by dose curve; tested in HEK293 cells; note: potency is the fitted concentration of half-maximal effect; nearly all actives have a fitted effect of over 50% in size
MARV entry inh – blocks Marburg virus binding to or entry into cells; Marburg virus pseudotyped entry inhibition, cell reporter; Potency, µM (doses to about 37.8 µM), without a hit: at the highest dose activity change, negative = inhibition, usual class: inhibitors; hit rate 1.8% among 300,000; calls by dose curve; tested in HEK293 cells; note: potency is the fitted concentration of half-maximal effect
Pf growth 48h – inhibits P. falciparum growth in the first generation, 48 h. P. falciparum luciferase growth in erythrocytes, 48 h. Potency, µM (highest dose often 28.7 µM), for inactives: at the top dose activity change, negative = inhibition, hits mostly inhibitors. hit rate 5.9% among 310,000. AID 504832; note: potency is the fitted concentration of half-maximal effect
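A one-generation exposure of luciferase-tagged malaria parasites in RPMI 1640/Albumax erythrocyte culture, 37 C and 5% CO2. Inhibition is inferred from decreased luminescence after adding detection reagent.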
Pf growth 96h – P. falciparum growth inhibition at 96 hour, primary screen for plastid delayed-death inhibitors; hit rate 6.9% among 320,000; Potency, µM (doses to about 28.7 µM), for inactives: top-dose activity change, negative = inhibition, hits mostly inhibitors; P. falciparum luciferase reporter growth, 96 h; AID 504834; note: potency is the fitted concentration of half-maximal effect
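Infected RBCs, 2% Hct / 0.05% parasitemia final; luciferase-reporter P. falciparum; cpd 96 h, 37 C, 5% CO2; luciferase detection reagent; luminescence.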
* marks the source's active call; other numbers are inactive results; i = inactive; ? = inconclusive; . = no result shown; [ ] = dose if it differs, or a comment. Unless noted, calls come from the whole dose curve; as a rule, active = well fitted inhibition curve with a large enough effect; inconclusive = small, poorly fitted or top-dose-only effect, or another doubt; inactive = no such curve, though single readings can be large or run the other way. % is set by controls: 0 for no effect and ±100 for the full control effect.

SMILES	HCMV inh	HCV inh	LASV entry inh	MARV entry inh	Pf growth 48h	Pf growth 96h
COc1ccc(N2C(=O)c3ccccc3NC2c2ccc(OC)c(Cn3nnc4ccccc43)c2)cc1 (stereo not drawn)	18	-7%	-17%	?	12µM*	9.3µM*
COCCCN1C(=O)C(CC(=O)NC2CC2)CC(C(=O)N(C(C)C)C(C)C)=C1C (stereo not drawn)	11	.	.	.	.	.
CC(C)c1cccc(-c2csc(C(O)c3ccc(F)c(F)c3)n2)c1 (stereo not drawn)	-70*	.	.	.	.	.
COc1cccc(C2OC(=O)c3ccccc3N2C(C)=O)c1OC(C)=O (stereo not drawn)	-10	-3%	-15%	-12%[46.1 µM]	-7%	12µM*
O=C(c1ccccc1)N1CCN=C1c1ccccc1	-14	6%	5%	2%	-11%	12µM*
C=CCNC(=S)N/N=C/c1ccc(C)c([N+](=O)[O-])c1	?	-26%	?	?	29%	16%
COc1ccc(C2Nc3ccccc3C(=O)N2Cc2ccccc2)cc1CN1CCOCC1 (stereo not drawn)	-30	-5%	?	?	8.3µM*	13µM*
N#Cc1nc(Cc2cccc3ccccc23)oc1NCCN1CCCCC1	-19	11µM*	0%	-28%	?	.
COc1ccc(C(C[N+](=O)[O-])c2c(C)[nH]c3ccccc23)cc1OC (stereo not drawn)	79	?	-23%	-1%	2.1µM*	?
CCOc1ccc(NC(=O)c2cn(-c3ccc(OCC)cc3)c(=O)c3cc(OC)c(OC)cc23)cc1	-24	-21%	-5%	?	?	3.3µM*
COc1ccc(C(=O)c2no[n+]([O-])c2C(=O)c2ccc(OC)cc2)cc1	-105*	?	?	-14%	?	-20%
CCC(C)(C)NC(=O)C(c1ccc(OC)cc1)N(C(=O)CCC(=O)Nc1cc(C)on1)C(C)(C)C (stereo not drawn)	11	10%	?	2%[46.1 µM]	?	12µM*
CCOC(=O)c1ccc(N2C(=O)c3[nH]nc(-c4ccc(OCC)cc4)c3C2c2cccs2)cc1 (stereo not drawn)	-65*	.	?	?	.	.
COc1ccc(CN2C(=O)C(C)Nc3ncnc(N4CCc5ccccc5C4)c32)cc1 (stereo not drawn)	-17	.	.	.	.	.
COC(=O)C1=CN(Cc2ccccc2)C=C(C(=O)OC)C1c1cc(F)ccc1F	-23	-23%	7.1µM*	-36%	7.4µM*	7.4µM*
O=C(Cn1ncc2c(=O)oc3ccccc3c21)NC1CC1	31	16%	41%	?	10%	?
CCOC(=O)[C@@H]1[C@H]2COc3ccc(Br)cc3[C@@H]2N2C(=O)N(c3ccc(C(F)(F)F)cc3)C(=O)[C@@]12C	-24	-15%	.	.	?	9.3µM*
CCC(=O)Nc1ccc(NC(=O)c2cccc3c(Br)cccc23)cc1	-2	-3%	.	.	16%	6.6µM*
CSc1ccc(C(=O)Nc2cc(S(=O)(=O)N3CCOCC3)ccc2N2CCOCC2)cc1[N+](=O)[O-]	10	-10%	.	.	.	.
COc1ccc(S(=O)(=O)NCCc2csc(-c3ccc(F)cc3)n2)cc1F	-9	.	-16%[46.1 µM]	.	.	.
CCn1c(SCC(=O)NC2CCCC2)nc2c(c1=O)SCC2	-17	.	.	.	.	.
COC(=O)C1=C(N)Oc2cc(C)n(CCCn3ccnc3)c(=O)c2C1c1ccc(Cl)cc1 (stereo not drawn)	19	-11%	-6%	?	3.3µM*	4.7µM*
CCOc1ccc(NC(=O)N(Cc2c[nH]c3ccccc23)C2CCCCCC2)cc1	104	.	-5%[46.1 µM]	?	.	.
CN(CC(O)COc1ccccc1F)C1CCCCC1 (stereo not drawn)	11	2%	5%[46.1 µM]	?	-16%[5.75 µM]	35%
Cc1cccc(C)c1OCC(O)CNS(=O)(=O)c1ccccc1C(=O)N1CCCCC1 (stereo not drawn)	?	?	-12%	?	?	12µM*
SMILES	HCMV inh	HCV inh	LASV entry inh	MARV entry inh	Pf growth 48h	Pf growth 96h
Cc1cc(C)c(Cn2cnc(-c3ccc([N+](=O)[O-])cc3)c2)c(C)c1	?	11µM*	-16%	?	?	?
O=C(Nc1ccccc1C(F)(F)F)C1CCN(C(=O)c2cccs2)CC1	-27	16%	-8%[46.1 µM]	-4%[46.1 µM]	22%	28%
CC(C)(C)NC(=O)CSc1nc2ccc(Nc3nc(N4CCOCC4)nc(N4CCOCC4)n3)cc2s1	-66*	-24%	.	.	7.4µM*	?
COc1ccccc1-c1cc(C(F)(F)F)nc(NCc2cccs2)n1	-15	-3%	-24%	?	?	5.9µM*
CSc1ccc(CN(C)C(=O)C(Cc2ccccc2)NC(=O)c2ccccc2)cc1 (stereo not drawn)	-67*	.	?	?	-11%	?
CCCN1C(=O)/C(=C/c2ccc3c(c2)OCO3)NC1=S	31	13%	.	.	3%	9.3µM*
COc1cccc(C(=O)NCc2ccc3[nH]c(C)cc3c2)c1	35	-28%	.	.	?	0%
CC(C)(C)OC(=O)CNC(=O)c1[nH]cnc1C(=O)NCCCCCNC(=O)OC(C)(C)C	-5	?	.	.	-26%	-11%
O=C(NNS(=O)(=O)c1ccc([N+](=O)[O-])cc1)c1ccc([N+](=O)[O-])cc1	-8	6%	2%	4%[46.1 µM]	-3%	14%
CCCCC(=O)N1c2ccccc2C(C)(c2ccccc2)CC1(C)C (stereo not drawn)	-7	.	?	-26%[46.1 µM]	.	.
CN(C)c1ccc(Nc2nc(N)c3ccccc3n2)cc1	-30	?	0.89µM*	0.63µM*	?	8.3µM*
Cc1cccc(C(O)c2ncc(-c3ccc(C(F)(F)F)cc3)[nH]2)c1C (stereo not drawn)	7	.	.	.	.	.
CN(CC(=O)Nc1cccc(F)c1)C(=O)CNS(=O)(=O)c1ccc(N(C)C)c([N+](=O)[O-])c1	-13	1%	-16%	-1%	-29%	-25%
COCCCn1c(C(=O)NCCN2CCOCC2)cc2c(=O)n3ccccc3nc21	?	.	4%	5%	2%	51%
O=S1(=O)N[C@H](Cc2ccccc2)COc2cccc(NCCO)c21	-4	.	.	.	.	.
COc1cccc(-c2nc(SCC(=O)Nc3ccc4c(c3)OCO4)c(-c3ccccc3)[nH]2)c1	?	.	?	-30%[46.1 µM]	.	.
C(=C\c1nc(N2CCCC2)c2ccccc2n1)/c1ccccc1	-72*	?	?	7.1µM*	31%	0%
CC(C)C[C@H]1CN(CCCC[C@H]2CNC(=O)C(=O)N2CCC2CCCCC2)C(=O)C(=O)N1CCC1CCCCC1	-108*	.	.	.	.	.
Cc1noc2ncnc(N3CCCC(C(=O)Nc4cccc(C(F)(F)F)c4)C3)c12 (stereo not drawn)	-36	.	-7%[46.1 µM]	.	.	.
CC(=O)c1c(C)[nH]c(C(=O)OCc2ccc(F)cc2Cl)c1C	-68*	?	-16%	?	67%	?
CN(C)CCCNC(=O)[C@@H]1[C@@H](CO)[C@@H]2Cn3c(cccc3=O)[C@H]1N2C(=O)Nc1cc(F)ccc1F	1	.	.	.	.	.
